Results as given in PubChem BioAssay (EPA / NIEHS).
Where “and” joins values, the source holds several entries; their conditions need not be identical. Identical values can stand only once. More than one record can exist for a structure, and the calls need not agree. Calls of active or inactive are those of the source. How the source made its calls: active means hit-call score of the fitted dose curve at least 0.9, where 1 is the maximum; inactive means score below 0.9.

Assay: CCTE_Shafer_MEA_dev_spike_duration_mean: CCTE's Neural Network Formation Assay for Mean Spike Duration, Shafer Lab (AID 2284051);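 on AC50: potency for a decrease in mean network spike duration versus DMSO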
Description: CCTE_Shafer_MEA_dev assay is conducted using Axion Biosystems 48 well microelectrode array (MEA) plates and Maestro recording system. Each well of the MEA plate contains a grid of 16 microelectrodes embedded in the culture surface. Electrically active cells, such as neurons, can be cultured over the electrodes, and electrical activity in these cells can be recorded extracellularly. The spontaneous firing of neurons is captured from each electrode on a microsecond timescale providing both temporally and spatially precise data. […] The CCTE_Shafer_MEA_dev assay uses primary cultures of rat cortical neurons. Recordings are made on days post-plating 5, 7, 9 and 12. As these cultures mature over time, neural networks develop functional activity and form cohesive networks in which electrical activity can be highly coordinated. CCTE_Shafer_MEA_dev_spike_duration_mean is 1 of 19 assay components of the CCTE_Shafer_MEA_dev assay. It measures the average duration of network spikes (temporally-clustered groups of action potential firing across multiple electrodes) during a recording in a microelectrode array (MEA) using Axion Biosystems Maestro 768 channel amplifier with the AxIS adaptive spike detector. To collapse across multiple recordings made on days post-plating 5, 7, 9 and 12, the trapezoidal area-under-the-curve of the component is calculated.Data from the assay component CCTE_Shafer_MEA_dev_spike_duration_mean was analyzed into 1 assay endpoint. This assay endpoint, CCTE_Shafer_MEA_dev_spike_duration_mean, was analyzed in the negative analysis fitting direction relative to DMSO as the negative control and baseline of activity. Using a type of functional reporter, gain or loss-of-signal activity can be used to understand electrical activity.
On the day prior to culture, each well was coated thoroughly with 150 uL of 0.05% polyethyleneimine (PEI, Sigma Cat P3143) in 50 mM HEPES (Sigma Cat H7523) at a pH of 8. The plate was incubated at 37C for one hour. PEI was rinsed out with 500 uL of sterile water three times. Plates were stored at 4C until the day of culture. This culture was plated at a seeding density of 1.5 x 10^5 cells/well on a 48-well MEA plate, prepared as described above. Cells were administered via a 25 uL media/laminin ([…]; Sigma Cat L2020-1MG) drop directly onto the microelectrode array, as adding the cells with the laminin results in better attachment than pre-coating with laminin. After 2 hours, an additional 475 uL of cortical media was added and the cells returned to the incubator. Exposure starts at day 0 of plating and is continued over twelve days of network development until the experiment is terminated. Cells are fed with fresh medium on DIV 5 and 9, following the recordings on those days. The entire volume of media in the well is exchanged and any vehicle or compound treatment is renewed. Complete details are found in OP-NHEERL/ISTD/SBB/TJS/2015-03-r0 (available on request, email shafer.tim@epa.gov). Measurement of the electrical activity is non-invasive, and recordings can be made from the same plate over multiple different days of the culture. In cortical neurons, this allows for the measurement of extracellular action potentials over the period during which networks form in the MEA plate.

Compound	AC50	outcome
C=C(C)CN(CC)c1c([N+](=O)[O-])cc(C(F)(F)F)cc1[N+](=O)[O-]	13.2 µM (active)	
CC(C)=CC1C(C(=O)OCc2coc(Cc3ccccc3)c2)C1(C)C (stereo not drawn)		inactive
CC1(C)C(C(=O)OC(C#N)c2cccc(Oc3ccccc3)c2)C1(C)C (stereo not drawn)	16.2 µM (active)	
CCOP(=O)(OCC)Oc1nc(Cl)c(Cl)cc1Cl	5.13 µM (active) and 2.98 µM (active)	inactive
COP(=O)(OC)O/C(C)=C/C(=O)N(C)C		inactive
Cc1c(COC(=O)[C@@H]2[C@H](/C=C(\Cl)C(F)(F)F)C2(C)C)cccc1-c1ccccc1	2.33 µM (active) and 2.32 µM (active)	
CN/C(=N\[N+](=O)[O-])NCc1cnc(Cl)s1		inactive
CCCN(CC)CC1COC2(CCC(C(C)(C)C)CC2)O1 (stereo not drawn)	0.275 µM (active)	
CCOC(=O)C(C)OC(=O)c1cc(Oc2ccc(C(F)(F)F)cc2Cl)ccc1[N+](=O)[O-] (stereo not drawn)		inactive
COP(=S)(OC)SCn1nnc2ccccc2c1=O	27.2 µM (active)	
CS(=O)(=O)c1cc(C(F)(F)F)ccc1C(=O)c1cnoc1C1CC1		inactive
O=C(Nc1ccccc1-c1ccc(Cl)cc1)c1cccnc1Cl	4.26 µM (active)	inactive
CC(C)(C)C(=O)C(Oc1ccc(Cl)cc1)n1cncn1 (stereo not drawn)	40.2 µM (active)	
CCNC(=O)NC(=O)C(C#N)=NOC		inactive
CCN(CC)c1nc(C)cc(OP(=S)(OC)OC)n1	50 µM (active)	
CCSC(=O)N1CCCCCC1		inactive
CC1(C)C(C=C(Cl)Cl)C1C(=O)OC(C#N)c1cccc(Oc2ccccc2)c1 (stereo not drawn)	6.93 µM (active)	inactive
CS(=O)(=O)c1ccc(C(=O)C2C(=O)CCCC2=O)c([N+](=O)[O-])c1		inactive
O=C1C2CC=CCC2C(=O)N1SC(Cl)(Cl)Cl (stereo not drawn)	9.85 µM (active)	inactive
COC(=O)N(C(=O)N1CO[C@@]2(C(=O)OC)Cc3cc(Cl)ccc3C2=N1)c1ccc(OC(F)(F)F)cc1	15 µM (active)	
COP(=S)(OC)Oc1ccc([N+](=O)[O-])c(C)c1		inactive
CO/N=C(/C1=NOCCO1)c1ccccc1Oc1ncnc(Oc2ccccc2Cl)c1F	856 nM (active) and 904 nM (active)	
CNC(=O)Oc1cccc2ccccc12		inactive
N#CN=C1SCCN1Cc1ccc(Cl)nc1		inactive
